Experimental data as given in PubChem BioAssay (Tox21).
Records with an inconclusive call do not appear. Activity calls are given as the source filed them. Unless noted, calls follow the shape of the dose curve; as a rule, active = well fitted curve in the direction sought with a large enough effect in the repeat runs; inconclusive = weak or mixed curves; inactive = no such curve, though single readings can be large; an effect the other way counts as inactive or inconclusive.

Assays:
[1] = A CellTox Green Cytotoxicity Assay to monitor cytotoxicity in HEK293 cells - 32 hour (AID 1224881); also: nearly all actives have a fitted effect of over 40% in size
Summary of the method: (§1)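 Cytotoxicity was tracked continuously in HEK293 cells by a DNA-binding dye excluded from viable cells. Compounds were transferred in DMSO 5 h after seeding; fluorescence was recorded at intervals up to 40 h.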

[2] = A CellTox Green Cytotoxicity Assay to monitor cytotoxicity in HEK293 cells - 8 hour (AID 1224884); also: nearly all actives have a fitted effect of over 35% in size
Summary of the method: as §1

[3] = A CellTox Green Cytotoxicity Assay to monitor cytotoxicity in HEK293 cells - 16 hour (AID 1224888); also: nearly all actives have a fitted effect of over 35% in size
Summary of the method: as §1

[4] = qHTS RealTime-Glo MT Cell Viability Assay in HepG2 cells - 0 hour (AID 1224889); also: nearly all actives have a fitted effect of over 50% in size
Summary of the method: (§2)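 Cells + NanoLuc/prosubstrate dispensed (600 cells/well) → 5 h at 37 C/5% CO2 → compounds in DMSO transferred → 40 h incubation at 37 C, luminescence read at 0, 8, 16, 24, 32, 40 h.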

[5] = qHTS assay to identify small molecule antagonists of the androgen receptor (AR) signaling pathway using the MDA cell line in the presence of 0.5 nM R1881 - cell viability counter screen (AID 1259242); also: nearly all actives have a fitted effect of over 45% in size
Summary of the method: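 Cytotoxicity toward MDA-kb2 cells is measured by CellTiter-Fluor live-cell protease fluorescence after 16 hr compound exposure at 37C in the presence of 0.5 nM R1881 stimulator.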

[6] = qHTS assay to identify small molecule HDAC inhibitors (AID 1259364); also: nearly all actives have a fitted effect of over 45% in size; also: potency is read from the fitted curve at half-maximal effect
Summary of the method: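 Homogeneous cell-based luminescent assay of endogenous class I/II HDAC activity; HCT-116 cells, 2 h compound exposure, 30 min HDAC-Glo development at RT.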

[7] = qHTS assay to identify small molecule HDAC inhibitors - cell viability counter screen (AID 1259365); also: series mostly up to about 92 µM; nearly all actives have a fitted effect of over 50% in size
Summary of the method: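 HCT-116 (wild type), 1,500 cells/well, overnight 37C/5% CO2; compound in DMSO 2hr; CellTiter-Glo 30min RT; luminescence read.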

[8] = qHTS assay to identify small molecule agonists of the sonic hedgehog signaling (Shh) pathway - cell viability counter screen (AID 1259366); also: nearly all actives have a fitted effect of over 50% in size
Summary of the method: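 CellTiter-Fluor fluorescence read-out, 1 hr at 37C, added after 23hr compound exposure. Cells: 3T3 Gli1-Luc, an NIH/3T3 clone with stably integrated Gli1-Luc reporter, plated 4hr before compound.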

[9] = qHTS assay to identify small molecule antagonists of the sonic hedgehog signaling (Shh) pathway - cell viability counter screen (AID 1259367); also: nearly all actives have a fitted effect of over 55% in size
Summary of the method: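 Cells: 3T3 Gli1-Luc, 2,000/well, 4 hr pre-incubation. Compounds in DMSO, then conditioned medium. Incubation 24 hr, 37C, 5% CO2. CellTiter-Fluor at 23 hr, 1 hr, fluorescence.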

[10] = qHTS assay to identify small molecule agonists of the sonic hedgehog signaling (Shh) pathway (AID 1259368; calls by dose curve;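 also: NIH/3T3-derived 3T3Gli1-Luc cells carrying a stable Gli1-driven firefly luciferase reporter; series mostly up to about 92 µM; nearly all actives have a fitted effect of over 15% in size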)
Summary of the method: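 Steps: seed 3T3 Gli1-Luc cells, incubate 4 hr at 37 C, pin-transfer compounds in DMSO alongside a positive control, incubate 24 hr, add luciferase detection reagent, wait 30 min at room temperature, read luminescence.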

[11] = A CellTox Green Cytotoxicity Assay to monitor cytotoxicity in HepG2 cells - 32 hour (AID 1224883); also: nearly all actives have a fitted effect of over 50% in size
Summary of the method: (§3)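 Real-time, homogeneous cytotoxicity readout: dead-cell DNA staining by CellTox Green in HepG2 monolayers, fluorescence measured at timed intervals up to 40 h of continuous compound exposure.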

[12] = qHTS RealTime-Glo MT Cell Viability Assay in HepG2 cells - 16 hour (AID 1224885); also: nearly all actives have a fitted effect of over 50% in size
Summary of the method: as §2

[13] = qHTS RealTime-Glo MT Cell Viability Assay in HEK293 cells - 8 hour (AID 1224887)
Summary of the method: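 Nonlytic bioluminescent viability monitoring. HEK293 at 600 cells/well with reagent; 5 h settle; compound transfer by pintool; plates held at 37 C and read at set time points.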

[14] = A CellTox Green Cytotoxicity Assay to monitor cytotoxicity in HepG2 cells - 8 hour (AID 1224890); also: nearly all actives have a fitted effect of over 45% in size
Summary of the method: as §3

[15] = qHTS assay to identify small molecule antagonists of the estrogen receptor alpha (ER-alpha) signaling pathway using the BG1 cell line in the presence of 0.1 nM 17-beta-estradiol - cell viability counter screen (AID 1259241); also: nearly all actives have a fitted effect of over 40% in size
Summary of the method: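 Live-cell protease activity (CellTiter-Fluor fluorescence, 30 min) was read in the same wells after VM7Luc4E2 cells had been exposed to compounds with 0.1 nM 17beta-estradiol for 22 hr at 37C.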

[16] = qHTS assay to identify small molecule phospholipidosis (PLD) inducers (AID 1259344; active = well fitted curve in the direction sought with a large enough effect; an effect the other way counts as inactive or inconclusive)
Summary of the method: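 Phospholipidosis is scored by imaging LipidTOX-stained pits in HepG2 cells exposed to compound for 24 h at 37 C; pit counts and integrated intensities per well and per cell serve as outputs.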

[17] = qHTS RealTime-Glo MT Cell Viability Assay in HEK293 cells - 24 hour (AID 1224886)
Summary of the method: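 Tox21 10K qHTS, HEK293, 600 cells/well, RealTime-Glo reagent co-dispensed with cells; 5 h preincubation, compound by pintool, 37 C, luminescence at 0–40 h.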

[18] = biological target: Androgen receptor (Homo sapiens) (UniProt P10275); test: qHTS assay to identify small molecule antagonists of the androgen receptor (AR) signaling pathway using the MDA cell line in the presence of 0.5 nM R1881 (AID 1259243); also: nearly all actives have a fitted effect of over 50% in size
Sequence of Androgen receptor (Homo sapiens) (P10275 whole entry, looked up): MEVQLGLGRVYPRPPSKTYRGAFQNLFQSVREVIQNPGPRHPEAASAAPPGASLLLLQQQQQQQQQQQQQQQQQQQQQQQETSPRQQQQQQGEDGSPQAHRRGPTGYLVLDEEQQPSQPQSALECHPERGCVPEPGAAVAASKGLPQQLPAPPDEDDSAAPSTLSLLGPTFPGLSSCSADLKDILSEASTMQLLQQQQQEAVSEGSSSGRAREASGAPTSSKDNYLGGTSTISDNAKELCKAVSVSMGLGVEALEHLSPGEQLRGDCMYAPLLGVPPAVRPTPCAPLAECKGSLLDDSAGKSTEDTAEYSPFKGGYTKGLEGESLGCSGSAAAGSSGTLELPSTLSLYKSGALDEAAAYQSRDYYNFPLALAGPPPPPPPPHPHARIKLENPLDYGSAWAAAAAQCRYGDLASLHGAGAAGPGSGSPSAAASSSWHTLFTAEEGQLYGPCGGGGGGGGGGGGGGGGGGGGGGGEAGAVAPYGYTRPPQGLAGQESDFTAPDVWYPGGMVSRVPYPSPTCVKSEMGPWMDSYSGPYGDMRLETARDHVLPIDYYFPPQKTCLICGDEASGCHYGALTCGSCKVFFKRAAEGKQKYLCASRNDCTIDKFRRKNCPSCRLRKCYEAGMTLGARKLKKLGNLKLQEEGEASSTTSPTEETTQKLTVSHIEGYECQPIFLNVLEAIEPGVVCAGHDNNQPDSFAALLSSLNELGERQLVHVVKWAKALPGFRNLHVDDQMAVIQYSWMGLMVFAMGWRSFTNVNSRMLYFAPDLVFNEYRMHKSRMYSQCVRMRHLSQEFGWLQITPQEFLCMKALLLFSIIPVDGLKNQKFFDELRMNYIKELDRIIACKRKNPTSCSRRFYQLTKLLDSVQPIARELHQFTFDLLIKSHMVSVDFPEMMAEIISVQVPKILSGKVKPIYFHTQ
Summary of the method: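 Steps: seed MDA-kb2 cells, incubate 5 hr at 37C; pin-transfer compounds in DMSO; add R1881 to 0.5 nM final; incubate 16 hr; add ONE-Glo, wait 30 min at room temperature; read luminescence.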

[19] = biological target: Estrogen receptor (Homo sapiens) (UniProt P03372); test: qHTS assay to identify small molecule antagonists of the estrogen receptor alpha (ER-alpha) signaling pathway using the BG1 cell line in the presence of 0.1 nM 17-beta-estradiol (AID 1259244); also: nearly all actives have a fitted effect of over 50% in size
Sequence of Estrogen receptor (Homo sapiens) (P03372 whole entry, looked up): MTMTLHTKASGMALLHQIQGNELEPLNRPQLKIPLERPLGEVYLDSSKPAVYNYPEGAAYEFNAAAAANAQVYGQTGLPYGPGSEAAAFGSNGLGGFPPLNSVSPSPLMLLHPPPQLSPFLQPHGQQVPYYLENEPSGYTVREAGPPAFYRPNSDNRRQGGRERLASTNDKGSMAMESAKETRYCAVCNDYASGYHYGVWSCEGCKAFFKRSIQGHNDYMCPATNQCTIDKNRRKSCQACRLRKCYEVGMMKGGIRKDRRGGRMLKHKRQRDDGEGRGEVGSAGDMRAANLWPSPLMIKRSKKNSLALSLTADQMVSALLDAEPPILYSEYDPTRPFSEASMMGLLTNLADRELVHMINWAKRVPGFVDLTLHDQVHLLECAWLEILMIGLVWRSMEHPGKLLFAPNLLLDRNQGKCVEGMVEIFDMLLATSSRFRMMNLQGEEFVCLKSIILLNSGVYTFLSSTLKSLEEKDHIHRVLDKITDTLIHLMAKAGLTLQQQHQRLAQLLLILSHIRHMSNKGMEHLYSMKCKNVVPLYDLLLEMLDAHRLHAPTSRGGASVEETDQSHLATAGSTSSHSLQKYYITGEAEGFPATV
Summary of the method: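 After 5 days in hormone-depleted medium (charcoal-stripped serum, no phenol red), VM7Luc4E2 cells were seeded, incubated 24 h, then co-treated with compound and 0.1 nM (final) estradiol for 22 h before luminescence detection.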

[20] = A CellTox Green Cytotoxicity Assay to monitor cytotoxicity in HepG2 cells - 0 hour (AID 1224882); also: nearly all actives have a fitted effect of over 35% in size; also: potency is read from the fitted curve at half-maximal effect
Summary of the method: as §3
% is scaled to controls: 0 for no effect and ±100 for the full control effect.

Cc1nc(C2CCCCC2)c(-c2ccc(S(N)(=O)=O)c(F)c2)o1
inactive: outcome [1] | outcome [2] | outcome [3] | Potency [4] | outcome [5] | Potency [6] | outcome [7] | Potency [8] | Potency [9] | outcome [10]

CN1CCN(c2cc3c(nn2)Oc2ccccc2N3C)CC1
inactive: cytotoxicity increase [1] -14.8% [at 15.8 µM] | cytotoxicity increase [11] -2% [at 15.8 µM] | cytotoxicity increase [2] -6.06% [at 15.8 µM] | activity change, negative = cytotoxic [12] -5.35% [at 15.8 µM] | activity change, negative = cytotoxicity [13] 0.282% [at 15.8 µM] | activity change [3] -9.75% [at 15.8 µM] | activity change, negative = cytotoxicity [4] -7.1% [at 15.8 µM] | cytotoxicity increase [14] 1.91% [at 15.8 µM] | activity change, negative = cytotoxicity [15] -8.18% [at 19 µM] | viability change, negative = cytotoxic [5] 0.195% [at 19 µM] | outcome [16] | activity change, negative = cytotoxicity [7] 2.56% [at 19 µM] | viability change, negative = cytotoxic [9] 0.668% [at 19 µM] | activity change [10] 5.44% [at 18.9 µM]
active: Potency [6] 4.61 µM

CCCCS(=O)(=O)N[C@@H](Cc1ccc(OCCCCC2CCNCC2)cc1)C(=O)O
inactive: Potency [11] | outcome [2] | outcome [12] | Potency [17] | Potency [13] | outcome [3] | Potency [4] | outcome [15] | outcome [5] | Potency [18] | outcome [19] | PLD induction [16] -2.88% [at 1.53 µM] | Potency [6] | outcome [7] | Potency [8] | Potency [9] | outcome [10]

CCCCCCCC1CCCC1=O (stereo not drawn)
inactive: Potency [20] | Potency [11] | outcome [2] | outcome [12] | Potency [13] | outcome [3] | Potency [4] | outcome [14] | outcome [15] | outcome [5] | Potency [18] | outcome [19] | Potency [6] | outcome [7] | Potency [8] | Potency [9] | outcome [10]

CC[C@H]1OC(=O)[C@H](C)[C@@H](O[C@H]2C[C@@](C)(OC)[C@@H](O)[C@H](C)O2)[C@H](C)[C@@H](O[C@@H]2O[C@H](C)C[C@H](N(C)C)[C@H]2O)[C@](C)(OC)C[C@@H](C)C(=O)[C@H](C)[C@@H](O)[C@]1(C)O
inactive: Potency [20] | outcome [2] | outcome [12] | Potency [17] | Potency [13] | outcome [3] | Potency [4] | outcome [14] | outcome [15] | outcome [5] | outcome [19] | outcome [16] | Potency [6] | outcome [7] | Potency [9]

CCCC[N+](C)(CCCC)CCCC
inactive: Potency [20] | Potency [11] | outcome [2] | outcome [12] | Potency [17] | Potency [13] | outcome [3] | Potency [4] | outcome [15] | outcome [5] | outcome [19] | Potency [6] | outcome [7] | Potency [8] | Potency [9]

CCCCCCC#CC(=O)OC
inactive: Potency [20] | Potency [11] | outcome [2] | outcome [12] | Potency [17] | outcome [3] | Potency [4] | outcome [14] | outcome [15] | outcome [5] | Potency [6] | outcome [7] | Potency [8] | Potency [9] | outcome [10]

Cc1ccccc1N=C(N)N=C(N)N
inactive: Potency [20] | Potency [11] | outcome [2] | outcome [12] | Potency [17] | Potency [13] | outcome [3] | Potency [4] | outcome [14] | outcome [15] | outcome [5] | Potency [6] | outcome [7] | Potency [8] | Potency [9] | outcome [10]

Cc1ccc(C(=O)c2ccc(CC(=O)O)n2C)cc1
inactive: outcome [2] | outcome [12] | Potency [13] | outcome [3] | Potency [4] | outcome [15] | outcome [5] | Potency [18] | outcome [19] | outcome [16] | outcome [7] | Potency [8] | Potency [9] | outcome [10]

C=CCCC(=O)O
inactive: Potency [20] | Potency [11] | outcome [2] | outcome [12] | Potency [17] | Potency [13] | outcome [3] | Potency [4] | outcome [14] | outcome [5] | outcome [19] | Potency [6] | outcome [7] | Potency [8] | Potency [9] | outcome [10]

CC(C)(C)c1ccc(-c2ccc(C(C)(C)C)cc2)cc1
inactive: Potency [20] | Potency [11] | outcome [12] | Potency [17] | Potency [13] | outcome [3] | Potency [4] | outcome [14] | outcome [15] | outcome [5] | Potency [18] | outcome [19] | Potency [6] | outcome [7] | Potency [8] | Potency [9] | outcome [10]

c1ccc(Cc2ccccc2)cc1
inactive: Potency [20] | Potency [11] | outcome [2] | outcome [12] | Potency [17] | Potency [13] | outcome [3] | Potency [4] | outcome [14] | outcome [5] | outcome [19] | Potency [6] | outcome [7] | Potency [8] | Potency [9] | outcome [10]

COCCOC[C@H](CC1(C(=O)NC2CCC(C(=O)O)CC2)CCCC1)C(=O)Oc1ccc2c(c1)CCC2 (stereo partly drawn)
inactive: Potency [11] | outcome [2] | outcome [12] | Potency [17] | outcome [3] | Potency [4] | outcome [14] | outcome [15] | outcome [5] | Potency [18] | outcome [19] | Potency [6] | outcome [7]

Cc1ccc(C(=O)Nc2ccc(S(=O)(=O)O)c3cc(S(=O)(=O)O)cc(S(=O)(=O)O)c23)cc1NC(=O)c1cccc(NC(=O)Nc2cccc(C(=O)Nc3cc(C(=O)Nc4ccc(S(=O)(=O)O)c5cc(S(=O)(=O)O)cc(S(=O)(=O)O)c45)ccc3C)c2)c1
active: Potency [20] 23.9 µM
inactive: Potency [11] | outcome [2] | outcome [12] | Potency [17] | outcome [3] | Potency [4] | outcome [14] | outcome [15] | outcome [5] | outcome [19] | outcome [16] | Potency [6] | outcome [7] | Potency [8] | Potency [9]

C=CN1CCCCCC1=O
inactive: Potency [20] | Potency [11] | outcome [2] | outcome [12] | Potency [17] | Potency [13] | outcome [3] | Potency [4] | outcome [14] | outcome [5] | Potency [6] | outcome [7] | Potency [8] | Potency [9] | outcome [10]

C[C@H]1[C@H](NC(=O)/C(=N/OC(C)(C)C(=O)O)c2csc(N)n2)C(=O)N1S(=O)(=O)O (stereo in doubt)
inactive: Potency [20] | Potency [11] | outcome [2] | outcome [12] | Potency [17] | Potency [13] | outcome [3] | Potency [4] | outcome [14] | outcome [5] | outcome [16] | Potency [6] | outcome [7] | Potency [8] | Potency [9] | outcome [10]
